# Assay results taken from paper PMC4336329 (PLoS ONE, 2015).
# About 14,000 (4.5%) of roughly 310,000 compounds showed an effect of 50% or more. The effect is printed as a negative number. What follows is part of a selection rich in strong results, with near analogues and random picks from the rest.
# Molecular target: human ether-à-go-go-related gene (hERG) potassium channel (human, UniProt Q12809)
# Experiment: primary screen, population patch clamp on CHO cells stably expressing hERG; higher = less effect of the substance
# 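Note: peak tail current of the secondary pulse compared with the same well before compound.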
# human ether-à-go-go-related gene (hERG) potassium channel, sequence (Q12809 whole entry, looked up): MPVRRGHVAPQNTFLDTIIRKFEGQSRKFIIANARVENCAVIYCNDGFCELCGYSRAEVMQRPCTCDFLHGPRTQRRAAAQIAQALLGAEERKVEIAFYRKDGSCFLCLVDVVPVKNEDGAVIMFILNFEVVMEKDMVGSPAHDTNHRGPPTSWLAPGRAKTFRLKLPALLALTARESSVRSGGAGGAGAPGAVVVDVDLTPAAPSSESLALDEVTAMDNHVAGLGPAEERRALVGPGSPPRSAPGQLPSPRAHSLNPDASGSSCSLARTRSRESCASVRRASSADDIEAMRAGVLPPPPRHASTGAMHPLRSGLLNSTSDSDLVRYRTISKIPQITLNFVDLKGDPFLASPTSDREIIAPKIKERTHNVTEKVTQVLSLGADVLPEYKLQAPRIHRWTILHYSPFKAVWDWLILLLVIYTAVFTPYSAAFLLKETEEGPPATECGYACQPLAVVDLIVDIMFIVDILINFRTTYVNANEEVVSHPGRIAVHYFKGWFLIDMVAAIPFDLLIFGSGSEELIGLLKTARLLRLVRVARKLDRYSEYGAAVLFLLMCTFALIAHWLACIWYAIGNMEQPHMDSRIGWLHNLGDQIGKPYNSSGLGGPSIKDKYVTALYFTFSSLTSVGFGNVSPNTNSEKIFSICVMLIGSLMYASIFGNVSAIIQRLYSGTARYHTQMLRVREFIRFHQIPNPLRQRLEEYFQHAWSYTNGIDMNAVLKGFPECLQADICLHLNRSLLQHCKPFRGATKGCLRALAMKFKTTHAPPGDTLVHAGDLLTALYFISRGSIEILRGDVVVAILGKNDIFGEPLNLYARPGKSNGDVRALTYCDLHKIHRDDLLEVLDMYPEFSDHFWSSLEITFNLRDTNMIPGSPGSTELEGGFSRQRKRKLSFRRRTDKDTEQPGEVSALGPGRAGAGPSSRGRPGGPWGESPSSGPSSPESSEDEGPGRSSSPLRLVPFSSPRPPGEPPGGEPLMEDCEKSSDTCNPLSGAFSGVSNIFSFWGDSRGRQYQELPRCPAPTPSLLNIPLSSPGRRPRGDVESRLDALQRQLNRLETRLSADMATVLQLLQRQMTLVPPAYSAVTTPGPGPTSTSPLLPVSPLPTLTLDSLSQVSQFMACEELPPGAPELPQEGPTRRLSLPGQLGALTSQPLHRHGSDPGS
row,SMILES,"hERG current change (%, negative = inhibition) at 10uM [%]"
1,CCN(CC(=O)NCc1ccc(Cl)cc1)C(=O)CCc1ccccc1,-58.7
2,COc1ccc(C)cc1NC(=O)C1CCCN(S(=O)(=O)c2ccc(-n3cnnn3)cc2)C1 (stereo not shown),-69.8
3,CN(Cc1ccccc1)Cc1nc2c(c(=O)n(C)c(=O)n2C)n1CCc1ccccc1,-48.3
4,CCOCCCNc1c(CC)c(C)c(C#N)c2nc3ccccc3n12,-42.3
5,O=C(NC(=S)Nc1ccc(-c2nc3ncccc3o2)cc1)c1ccccc1F,14.5
6,CCOc1ccc(CN2CCN(CCCc3ccccc3)CC2CCO)cc1 (stereo not shown),-76
7,CCc1ccc(N(CC(=O)NC(C)(C)C)C(=O)CNC(=O)c2cccs2)cc1,15.5
8,Cc1ccc(S(=O)(=O)N(C)c2ccc(OC(C)C(=O)N3CCCC3)cc2)cc1C (stereo not shown),-37.6
9,O=C(Cn1c(C(=O)N2CCN(C3CCCC3)CC2)cc2sccc21)c1ccccc1,-76.1
10,Cc1cccc(OCC(=O)Nc2ccccc2N2CCCCC2)c1,2.17
11,COc1ccc2c(c1OC)C(=O)N(c1ncn[nH]1)C2,13.5
12,COCCN(CC1CCCN(C2Cc3ccccc3C2)C1)C(=O)c1cccs1 (stereo not shown),-68.5
13,CC(C)=CCN1CCN(CCCn2cccn2)CC1CCO (stereo not shown),-11.8
14,O=C(CNC(=O)CNC(=O)c1ccc(Cl)cc1Cl)NCc1cccc(Cl)c1,-1.95
15,CCCCNC(=O)c1sc2ncnc(N3CCc4ccccc4C3)c2c1C,-50.5
16,O=C(NCc1ccccc1)C1CCC(=O)N(CC2CCCCC2)C1 (stereo not shown),9.03
17,COc1cc(/C=N/Nc2ccc(F)cc2F)cc(OC)c1O,-2.17
18,CN(C)C(=O)c1ccc(NC(=O)c2cccc(S(=O)(=O)N3CCCc4ccccc43)c2)cc1,-8.06
19,CCCn1c(N)nc2ccccc21,8.05
20,Cc1cc(C)c2cc(CN(Cc3cccnc3)C(=O)c3ccc(F)cc3)c(Cl)nc2c1,-64.7
21,COc1ccc(NC(=O)c2oc3ccccc3c2NC(=O)C2CCCO2)cc1OC (stereo not shown),-17.8
22,Cn1c(CN2CCOCC2)nc2cc(NC(=O)c3ccccc3Cl)ccc21,-10.4

row,SMILES,"hERG current change (%, negative = inhibition) at 10uM [%]"
1,O=C(NNC(=O)C1CCN(c2ncccn2)CC1)c1ccc(Cl)cc1,0.113
2,CCOc1ccc(CCNC(=O)CSc2cc(=O)n(C)c3ccc(Cl)cc23)cc1OCC,-21.4
3,Cc1nc2sc(C(c3ccc(Cl)cc3)N3CCN(C(=O)c4ccco4)CC3)c(O)n2n1 (stereo not shown),-60.1
4,O=C(N/N=C/c1ccc(F)cc1)c1cccc(NC(=O)c2ccc(F)cc2)c1,-4.54
5,Cc1cccc(-n2c(SCC(=O)O)nc3sc4c(c3c2=O)CCCC4)c1,16.6
6,CCOC(=O)N1CCC(N(CCN(C)C)C(=S)Nc2ccccc2OCC)CC1,-8.05
7,Cc1ccc(OC(C)C(=O)Nc2ccc3c(c2)n(C)c(=O)n3C)c(C)c1 (stereo not shown),11.7
8,C=CCNC(=O)C1CCCN(S(=O)(=O)c2ccc(-n3cnnn3)cc2)C1 (stereo not shown),-27.5
9,O=c1[nH]c(=O)n(CCc2ccc(F)cc2)c(O)c1C=NCCCn1ccnc1,-3.22
10,COc1cc(NC(=O)c2cccc3c2C(=O)N(Cc2cccnc2)C3)cc(OC)c1OC,-79.2
11,Cc1ccc(C2CC(c3cccs3)=NN2C(=O)CSC2=NCCS2)cc1 (stereo not shown),-2.21
12,O=C(O)/C=C\C(=O)O.OCCN1CCN(C2CCC(c3ccc(F)cc3)c3ccc(F)cc32)CC1 (stereo not shown),-44.5
13,COc1cc(CCCN[C@H](CN)Cc2ccccc2)cc(OC)c1OC,-4.22
14,COc1ccc(C(=O)C2CCCN(Cc3cn[nH]c3-c3ccc(F)cc3)C2)cc1OC (stereo not shown),-66.5
15,Cc1ccc2nc(NC(=O)CSc3nc(=O)n(CCN(C)C)c4c3CCCC4)sc2c1,-50.2
16,O=C(c1nnc(Cc2ccc(Cl)cc2)o1)N1CCOCC1,10.7
17,CCOc1ccc(OCC)c(S(=O)(=O)NCc2ccccc2)c1,-10.1
18,CC(C)(C)C(=O)C[n+]1cccc(C(N)=O)c1.[Br-],21
19,COCCNC(=O)c1sc2ncn(CC(=O)Nc3ccc(C)c(Cl)c3)c(=O)c2c1C,10.5
20,O=C(COC(=O)c1ccc(F)cc1F)Nc1cccnc1Cl,-56.3
21,CCC1(C)Cc2ccccc2-c2nc(NCCCO)n(-c3ccccc3)c(=O)c21 (stereo not shown),-48.6
22,COc1cc2c(cc1OC)CN(CC(=O)NC(=O)NC1CCCCC1)CC2,3.28

row,SMILES,"hERG current change (%, negative = inhibition) at 10uM [%]"
1,CC1(c2ccc(OC(F)F)cc2)NC(=O)N(CC(=O)Nc2ccc(F)cc2)C1=O (stereo not shown),-45.5
2,CSc1nnc(C(C)(C)C)c(=O)n1/N=C/c1ccc(Cl)cc1,0.0206
3,O=C(COc1ccccc1)N(Cc1ccco1)C1CCS(=O)(=O)C1 (stereo not shown),-11.5
4,CN(CC(=O)Nc1ccccc1Br)C(=O)CN1CCN(Cc2ccc(Cl)cc2)CC1,-66.9
5,Cc1ccc(NC(=O)C2CCCN2C(=O)NC2CCCCC2)cc1 (stereo not shown),8.72
6,O=C1c2ccccc2N2C(=O)c3ccccc3C2N1Cc1ccco1 (stereo not shown),-27.4
7,Brc1ccc2ncnc(NCc3ccccc3)c2c1,-10.3
8,CC1(OC(=O)CCc2ccccc2)C(=O)C=C2C=C(c3ccc(C#N)cc3)N(CCN3CCOCC3)C=C2C1=O (stereo not shown),-49.9
9,COc1ccccc1CNC(=O)c1ccc(-c2ccccc2Cl)o1,4.13
10,CNC(=O)Nc1ccc(C2SCCS2)cc1,7.02
11,O=C(NCCCN1CCCC1=O)c1csc2ccccc12,-28.2
12,Cc1ccc(SCC(=O)OCC(=O)N(C)CC(=O)Nc2ccc(F)cc2)cc1C,-38.7
13,O=C(CN1CCOc2ccccc21)NCc1cccs1,8.26
14,COCCC(=O)N1CCCC(C(=O)c2ccccc2SC)C1 (stereo not shown),13.1
15,CCn1c(NCc2cc(OC)ccc2OC)nc2ccccc21,-22.8
16,COc1ccc(/C(O)=C2/C(=O)C(=O)N(CC3CCCO3)C2c2ccc(OC)c(OC)c2)cc1 (stereo not shown),1.45
17,O=C(Oc1ccc(-c2nc(-c3ccccn3)no2)cc1)c1ccccc1,7.73
18,Cc1n[nH]c(C)c1CCN.Cl,12.9
19,C=CCSc1n[nH]c(-c2cccs2)n1,14.4
20,CCNc1nc(NCC)nc(OCC(=O)O)n1,7.6
21,CCOC(=O)C1(Cc2cccc(OC)c2)CCN(Cc2cccc3cnccc23)CC1,-39.3
22,O=C(/C=C/c1ccc(F)cc1)NC(=S)Nc1ccccc1C(=O)NC1CCCCC1,2.56

row,SMILES,"hERG current change (%, negative = inhibition) at 10uM [%]"
1,NC(=O)Cn1c(=O)n(Cc2ccco2)c(=O)c2c3c(sc21)CCCCC3,5.2
2,COc1ccc(NC(=O)c2nn(C)c(=O)c3ccccc23)cc1S(=O)(=O)Nc1ccccc1Cl,26
3,CC1(C)SC(=S)N(/N=C/c2cccnc2)C1N(O)C(=O)Nc1ccccc1 (stereo not shown),-5.91
4,CCCCc1cn(C[C@H]2CC[C@@H]([C@@H]3CC[C@H](Cn4cc(CCCC)nn4)O3)O2)nn1,-54.9
5,COc1ccc(CCNC(=O)C/C(C)=N/NC(=O)C23CC4CC(CC(C4)C2)C3)cc1OC,11.7
6,COc1cc(C)c(NC(=S)Nc2cccc(Cl)c2C)cc1OC,11.1
7,O=C(ONC1=NCCCCC1)c1ccc([N+](=O)[O-])cc1,-5.87
8,OCCC1CN(Cc2cc3c(cc2Cl)OCO3)CCN1Cc1ccccc1 (stereo not shown),-45.3
9,CCOC(=O)CSc1nnc(CNc2ccc(Cl)cc2)n1-c1ccccc1,11.2
10,COc1ccc(OCCN(C)Cc2c(O)ccc3ccccc23)cc1,19
11,COc1cc(NC(=O)c2ccccc2)ccc1NC(=O)c1cc2ccccc2o1,25.8
12,COc1ccc(-n2c(C)cc(/C=C3/SC(=S)N(C)C3=O)c2C)cc1,20.7
13,O=C(CSc1nc2ccccc2c(=O)n1Cc1ccco1)Nc1cccc(O)c1,3.9
14,COCCCNC(=O)c1c(N)n(Cc2ccco2)c2nc3ccccc3nc12,-2.08
15,COc1ccccc1CNC(=O)c1cccc2c1C(=O)N(Cc1cccnc1)C2,-70.1
16,Cc1ccc(C2C(C(=O)c3cc4ccccc4o3)=C(O)C(=O)N2c2cc(C)on2)cc1 (stereo not shown),19.3
17,COc1ccc(OC)c2c1C(=O)C(Cl)=C(Cl)C2=O,13.4
18,O=C(O)CCCCCCCCc1cn(CCc2c[nH]c3ccccc23)nn1,4.49
19,CCOC(=O)Cc1cc(=O)n2[nH]c(-c3ccccc3)c(-c3ccccc3)c2n1,-18
20,O=C(COC(=O)c1cnccn1)c1ccc(Br)cc1,0.614
21,O=S(=O)(c1ccc(OCC(O)CN2CCc3ccccc3C2)cc1)N1CCOCC1 (stereo not shown),-4.43
22,Cc1cccc(OCC(=O)N=Nc2c(O)[nH]c3ccc([N+](=O)[O-])cc23)c1,-2.59
